# High-throughput results from PubChem.
# NPSR antag – neuropeptide S receptor (human) antagonism, cAMP | Q6W5P4 | CHO-NPSR cells, cAMP TR-FRET, antagonist mode | AID 1461 | Potency, µM (top dose mostly 38.3 µM), for the others: at the top dose activity change, negative = inhibition, actives largely listed as inhibitors | 220,000 tested, 1% active; note: potency is the fitted concentration of half-maximal effect; nearly all actives have a fitted effect of over 50% in size
# IMPase Li cell – membrane-permeable IMPase blocker, potentiated with lithium; CHO-M1 cells, IP1 TR-FRET (IP-One), carbachol + lithium; Potency, µM (doses to about 59.4 µM), for inactives: at the top dose activity, negative = IMPase inhibition, actives largely listed as inhibitors; 210,000 tested, 0.35% active;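 note: IP1 builds up when IMPase is blocked and the TR-FRET signal falls; potency is the fitted concentration of half-maximal effect; plate controls were basal vehicle for no effect and high inhibitor control for full effect; nearly all actives have a fitted effect of over 50% in size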
#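 IP1 accumulation measured by competitive TR-FRET in lysed CHO-M1 cells after 30 min compound exposure at 37C, with a small lithium addition to potentiate weak responses. Hill-equation AC50 from ratio and donor-channel data.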
# ALDH1A1 inh – blocks purified human ALDH1A1 activity; Purified ALDH1A1, NADH fluorescence, propionaldehyde substrate; P00352; Potency, µM (series often up to 75.3 µM), inactives show at the highest dose activity, negative = inhibition, most hits filed as inhibitors; 220,000 tested, 7.3% active; AID 1030; active = well fitted inhibition curve with a large enough effect, not every such curve was filed as active; inconclusive = small, poorly fitted or top-dose-only effect, or another doubt; inactive = no such curve, though single readings can be large or run the other way;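 note: potency is the fitted concentration of half-maximal effect; plate controls were no enzyme wells and a reference inhibitor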
# IMPase inh – IMPase inhibition in cells. CHO-M1 cells, IP1 accumulation, HTRF TR-FRET ratio. 120,000 tested, under 10 active. inhibition (IP1 accumulation), % at 46.1 µM; active = well fitted curve in the direction sought with a large enough effect in the signal ratio, not every such curve was filed as active; inconclusive = small, poorly fitted or top-dose-only effect, or a change in a side signal; inactive = no such curve, though single readings can be large or run the other way; the % refers to the signal ratio;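 note: cells stimulated with carbachol in lithium chloride buffer; plate controls were DMSO basal wells for no effect and reference inhibitor wells for full effect; higher means more IMPase inhibition seen as more IP1 and lower FRET ratio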
# Target sequence (P97697 whole entry, looked up): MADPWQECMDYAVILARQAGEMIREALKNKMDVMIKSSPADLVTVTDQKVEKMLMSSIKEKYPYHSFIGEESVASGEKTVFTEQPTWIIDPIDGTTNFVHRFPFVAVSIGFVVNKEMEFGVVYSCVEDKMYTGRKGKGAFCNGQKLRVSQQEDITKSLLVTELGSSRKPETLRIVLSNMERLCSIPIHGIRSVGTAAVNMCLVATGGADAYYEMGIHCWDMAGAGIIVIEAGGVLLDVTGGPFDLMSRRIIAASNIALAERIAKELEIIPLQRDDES
#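 CHO-M1 cells (CHO stably expressing M1 receptor), compound up to 46 uM final, stimulated with carbachol (50 uM as added) in buffer with 50mM LiCl, pH 7.4, 30 min at 37C. Cytosolic IP1 read by TR-FRET; AC50 from Hill fits.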
# 12-hLO inh – inhibitors of human 12-lipoxygenase (ALOX12). P18054. purified 12-hLO, xylenol orange hydroperoxide absorbance. AID 1452. Potency, µM (titrated, usually from 57.1 µM), for inactives: at the highest dose activity change, negative = inhibition, hits mostly inhibitors. 150,000 tested, 0.12% active; note: potency is the fitted concentration of half-maximal effect; nearly all actives have a fitted effect of over 55% in size
#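 Xylenol orange chromogenic assay: hydroperoxide from 12hLO oxidises Fe(II), giving red-shifted Fe(III)-XO absorbance. Conditions: 150 nM enzyme, 40 uM arachidonic acid, 25 mM Hepes pH 7.0, 0.01% Triton X-100, 30 min, room temperature.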
# HPGD block – HPGD (human) dehydrogenase inhibition. purified HPGD, NADH fluorescence kinetic, PGE2 substrate. AID 894. Potency, µM, for inactives: at the highest dose activity change, negative = inhibition, most hits filed as inhibitors. 150,000 tested, 4.3% active. P15428; active = well fitted inhibition curve with a large enough effect, not every such curve was filed as active; inconclusive = small, poorly fitted or top-dose-only effect, or another doubt; inactive = no such curve, though single readings can be large or run the other way; note: potency is the fitted concentration of half-maximal effect
# Target sequence (P15428 whole entry, looked up): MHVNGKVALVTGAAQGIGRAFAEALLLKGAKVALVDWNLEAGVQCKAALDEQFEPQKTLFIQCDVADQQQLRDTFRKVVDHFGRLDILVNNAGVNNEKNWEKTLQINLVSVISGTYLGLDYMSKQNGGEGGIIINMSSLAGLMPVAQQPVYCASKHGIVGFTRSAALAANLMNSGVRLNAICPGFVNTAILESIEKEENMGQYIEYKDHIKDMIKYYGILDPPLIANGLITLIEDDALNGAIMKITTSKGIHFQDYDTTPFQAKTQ
#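 20 nM HPGD preincubated 15 min at room temperature with compound in 50 mM Tris-HCl pH 8, 0.01% Tween 20. Started with 1 mM NAD+ and 30 uM prostaglandin E2; NADH fluorescence (360/450 nm) read 5 times over 30-s intervals, last minus first.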
# Active calls of the source: *; ? = inconclusive; nt = not tested or not shown; [ ] = remark or other dose. Only some compounds are listed: those with a hit (about 8.9% of all), similar ones and a draw of the others. Unless noted, calls come from the whole dose curve; as a rule, active = well fitted curve in the direction sought with a large enough effect; inconclusive = small, poorly fitted or top-dose-only effect, or another doubt; inactive = no such curve, though single readings can be large; an effect the other way counts as inactive or inconclusive. Unless noted, % is set by controls: 0 for no effect and ±100 for the full control effect.
SMILES,NPSR antag,IMPase Li cell,ALDH1A1 inh,IMPase inh,12-hLO inh,HPGD block
COC(=O)c1ccc(NC(=O)CN(c2ccc3c(c2)OCO3)S(C)(=O)=O)cc1,-7.0%,-0.2%,8.7%,nt,-1.6%,-9.5%
COc1ccccc1NS(=O)(=O)c1ccc2oc(SCc3ccc(C#N)cc3)nc2c1,-26.8%,7.2%,1.0%,nt,4.5%,-7.5%
CC(/C=N/NC(=O)Cc1cccn1C)=C\c1ccco1,-4.7%[46.1 µM],52.6%[38.3 µM],14.1µM*,-1.0[1.84 µM],-9.6%,?
Cn1ncc(Br)c1C(=O)N/N=C/c1ccc(OS(=O)(=O)c2ccccc2)cc1,4.7%[46.1 µM],6.8%,25.1µM*,?,-0.7%,-7.6%
Cc1nn2c(NCCOCCO)c3c(nc2c1-c1ccccc1)CCC3,27.8%,nt,nt,nt,nt,nt
CC(=O)Nc1ccc(Nc2ccc3nonc3c2[N+](=O)[O-])cc1,-9.8%,12.8%,22.4µM*,nt,nt,nt
CCN(CCNC(=O)C1CCN(S(=O)(=O)c2cccc3cccnc23)CC1)c1ccccc1,-16.5%[46.1 µM],11.7%[38.3 µM],39.8µM*,1.3,-2.7%,-18.0%
COc1ccc(OC)c(N/C=C2/CCCCC2=O)c1,?,27.4%[38.3 µM],?,18.2,-3.7%,17.8µM*
O=C(/C=C/c1ccccc1Cl)N1CCN(c2ncccn2)CC1,-0.7%,-1.9%,-2.3%,nt,2.4%,-6.0%
COc1cc([N+](=O)[O-])cc(/C=N/N(CCC#N)C(C)=O)c1O,-18.0%,4.7%,10µM*,nt,nt,nt
Clc1cccc2sc(N3CCN(c4ccccc4)CC3)nc12,-5.1%,7.0%,4.5%,-8.6,-4.9%,-26.6%
O=c1/c(=C\c2ccc(O)cc2)sc2n1C(c1ccccc1)C(c1ccccc1)=NN=2 (configuration not stated),-29.6%[46.1 µM],-0.2%[38.3 µM],8.91µM*,1.0,?,15.8µM*
COC(=O)N1[C@H](Cc2ccccc2)C=C[C@]1(C)C(=O)NCc1ccc(N(C)C)cc1,nt,0.1%,?,nt,-7.8%,-8.0%
CC(C)(C)c1cc(NC(=O)CCl)n(-c2ccccc2)n1,-54.9%,nt,nt,nt,nt,nt
CCCn1c(=S)[nH]c2cc(C(=O)NCC3CCCO3)ccc2c1=O (configuration not stated),-17.7%[46.1 µM],2.7%,4.1%,-9.9,1.0%,-15.6%
CC(C)c1ccc(N2C(=O)CC(Sc3nc4ccccc4o3)C2=O)cc1 (configuration not stated),-24.5%[46.1 µM],2.0%[38.3 µM],0.708µM*,2.3,-8.7%,?
CN(C)c1ccc(C(CNS(=O)(=O)c2ccc3ccccc3c2)c2c[nH]c3ccccc23)cc1 (configuration not stated),-26.8%,-5.7%,-8.8%,nt,-4.6%,-3.7%
Cc1ccc(S(=O)(=O)Nc2nc(C)c(C(=O)NNS(=O)(=O)c3ccccc3)s2)cc1,-21.9%,nt,?,nt,nt,nt
O=C1CC(/C=C/c2cccnc2)=Nc2ccccc2N1,-10.8%,20.2%,?,nt,nt,nt
Cc1ccc2nc(-c3ccc(NC(=O)COC(=O)c4ccc(=O)[nH]c4)cc3)sc2c1,-6.6%,-5.9%,3.55µM*,nt,-4.8%,?
COC(=O)CN1C(=O)C(O)(CC(=O)c2ccccc2)c2ccccc21 (configuration not stated),8.5%[46.1 µM],19.5%[38.3 µM],4.47µM*,0.4,2.3%,-4.6%
COc1ccccc1N1C(=O)C(Cl)=C(Nc2ccccc2O)C1=O,-13.6%,14.9%,12.6µM*,nt,nt,nt
COc1ccc(S(=O)(=O)NC2(C(F)(F)F)N=C(c3ccccc3)NC2=O)cc1 (configuration not stated),1.7%,1.4%,13.0%,nt,0.4%,-0.6%
CCS(=O)(=O)NCCc1csc(C)n1,16.1%[46.1 µM],0.7%[38.3 µM],7.5%,6.1,-1.2%,0.6%
O=C1CN(C(=O)CSc2nc3cc(Cl)ccc3c(=O)n2Cc2ccccc2)c2ccccc2N1,-35.3%,-2.6%,7.94µM*,?,-2.4%,-17.0%
Cc1cc(N2CCCC2=O)ccc1S(=O)(=O)NCCOc1ccccc1,-4.7%,11.3%,-15.3%,nt,nt,nt
Cc1ccc(CNC(=O)CN(C)S(=O)(=O)c2cccc3cccnc23)cc1,1.9%[46.1 µM],13.9%[38.3 µM],?,-0.5,-2.6%,-4.9%
COC(=O)C1C2C=CC3(CN(C(C)C)C(=O)C13)O2 (configuration not stated),9.8%[46.1 µM],7.9%[38.3 µM],-8.9%,9.8,-4.3%,-4.0%
Cc1nc2ccc(NC(=O)Cc3ccsc3)cc2s1,-10.0%[46.1 µM],-2.8%[38.3 µM],7.3%,4.3,-3.0%,-14.3%
CCOC(=O)c1sc(NC(=O)c2cccs2)nc1C,-11.5%[46.1 µM],-5.4%[38.3 µM],2.0%,-0.7,6.3%,?
